Activity calls are given as the source filed them. The calls were made as follows: active = hit-call score of the fitted dose curve at least 0.9, where 1 is the maximum; inactive = score below 0.9.
Columns and labels:
Conditions in all cases: mRNA level, 48 h; actives raise or lower the signal
[1] = read-out: CYP3A5 (gene 1577); test: LTEA_HepaRG_CYP3A5: Life Technologies and Expression Analysis (LTEA) Assay for CYP3A5 using HepaRG (AID 2283493)
In short: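 Human HepaRG hepatic cells receive 48 h chemical treatment at eight concentrations (half-log steps from 100 uM) in 0.5% DMSO. Expression of CYP3A5 is quantified by Fluidigm qRT-PCR and normalized to three reference genes.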

[2] = read-out: Fatty Acid-Binding Protein 1 (FABP1), FABP1 (gene 2168); test: LTEA_HepaRG_FABP1: Life Technologies and Expression Analysis (LTEA) Assay for Fatty Acid-Binding Protein 1 (FABP1) using HepaRG (AID 2283494)
In short: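 qRT-PCR readout of FABP1 transcript (normalized to three housekeeping genes) after 48 h chemical exposure of HepaRG cells; eight concentrations, half-log steps, max 100 uM, 0.5% DMSO vehicle; gain or loss fitted relative to DMSO baseline.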

[3] = read-out: Cytochrome P450 7A1 (Homo sapiens) (UniProt P22680); test: LTEA_HepaRG_CYP7A1: Life Technologies and Expression Analysis (LTEA) Assay for Cytochrome P450 7A1 (CYP7A1) using HepaRG (AID 2283496)
In short: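 HepaRG, 48 h exposure, 8-pt half-log series from 100 uM, 0.5% DMSO vehicle, duplicates. Readout: TaqMan qRT-PCR mRNA vs three housekeeping genes; bidirectional curve fit against DMSO baseline.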

[4] = read-out: Glutathione S-Transferase (GSTA2), GSTA2 (gene 2939); test: LTEA_HepaRG_GSTA2: Life Technologies and Expression Analysis (LTEA) Assay for Glutathione S-Transferase (GSTA2) using HepaRG (AID 2283497)
In short: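 qRT-PCR readout of GSTA2 transcript, normalized to three housekeeping genes, fitted bidirectionally against 0.5% DMSO baseline. Differentiated HepaRG cells received compound for 48 h at 8 concentrations (top 100 uM, half-log steps).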

[5] = read-out: Glutamate-cysteine ligase catalytic (GCLC), GCLC (gene 2729); test: LTEA_HepaRG_GCLC: Life Technologies and Expression Analysis (LTEA) Assay for Glutamate-cysteine ligase catalytic (GCLC) using HepaRG (AID 2283498)
In short: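 HepaRG, 48 h exposure, 8-pt half-log series from 100 uM, 0.5% DMSO vehicle; TaqMan qRT-PCR for GCLC mRNA, housekeeping-normalized; bidirectional curve fit vs DMSO baseline.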

[6] = read-out: growth arrest and DNA damage 45 (GADD45G), GADD45G (gene 10912); test: LTEA_HepaRG_GADD45G: Life Technologies and Expression Analysis (LTEA) Assay for growth arrest and DNA damage 45 (GADD45G) using HepaRG (AID 2283499)
In short: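 Gain or loss of GADD45G mRNA, quantified by TaqMan qRT-PCR against three housekeeping genes, is fitted in both directions relative to 0.5% DMSO. Human HepaRG cultures receive test chemical for 48 h at up to 100 uM.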

[7] = read-out: Glutamate-cysteine ligase regulatory (GCLM), GCLM (gene 2730); test: LTEA_HepaRG_GCLM: Life Technologies and Expression Analysis (LTEA) Assay for Glutamate-cysteine ligase regulatory (GCLM) using HepaRG (AID 2283500)
In short: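 Endpoint is GCLM transcript level by qRT-PCR, normalized to three housekeeping genes, after 48 h chemical exposure of human HepaRG cells (0.5% DMSO vehicle, top 100 uM, half-log dilutions). Fitting was bidirectional relative to DMSO.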

[8] = read-out: Glutathione S-transferase M3 (GSTM3), GSTM3 (gene 2947); test: LTEA_HepaRG_GSTM3: Life Technologies and Expression Analysis (LTEA) Assay for Glutathione S-transferase M3 (GSTM3) using HepaRG (AID 2283501)
In short: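 HepaRG, plated 48 h, then serum-free induction medium; test chemical 48 h, duplicate; 100 uM top, half-log x8, 0.5% DMSO. Read-out: GSTM3 mRNA (TaqMan qRT-PCR, Fluidigm array). Bidirectional fit vs DMSO.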

[9] = read-out: Heat shock 70 kDa protein 1 (HSPA1A), gene 3303; test: LTEA_HepaRG_HSPA1A: Life Technologies and Expression Analysis (LTEA) Assay for Heat shock 70 kDa protein 1 (HSPA1A) using HepaRG (AID 2283502)
In short: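 Cells were plated and cultured for 48 h, then switched to serum-free induction medium. Chemicals were added at eight half-log concentrations up to 100 uM for 48 h. RNA was then isolated and HSPA1A measured by qRT-PCR with bidirectional curve fitting against DMSO.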

Measured: AC50

NC(N)=O
inactive: all assays above

CCN(CC)C(=S)SSC(=S)N(CC)CC
not listed: [2]
inactive: all other assays above

CCCCCCCC1CCC(=O)O1 (stereo unspecified)
not listed: [1] | [3]
inactive: all other assays above

O=C(O)c1cccc(C(=O)O)c1
not listed: [2]
inactive: all other assays above

OCC(CO)(CO)CO
inactive: all assays above

Nc1ccn([C@@H]2O[C@H](CO)[C@@H](O)[C@@H]2O)c(=O)n1
inactive: all assays above

CNC(C)=O
inactive: all assays above

CCCCCCCCCCCCCCCCOS(=O)(=O)O
active: [3] 45.2 µM | [4] 43.5 µM
inactive: all other assays above

Cc1nccn1-c1ccc(Sc2cccc(C3(C(N)=O)CCOCC3)c2)cc1
active: [1] 19.5 µM | [2] 11.6 µM | [3] 15.1 µM | [4] 10.7 µM | [6] 4.69 µM | [7] 7.4 µM | [8] 23.8 µM
inactive: [5] | [9]

CCCCCCCCCC
inactive: all assays above

O=C(O)c1ccc2c(c1)nc(C(=O)NC1CCN(C3CC3)CC1)n2Cc1cc(-c2ccc(Cl)s2)on1
inactive: all assays above

COc1cc(C(C)C)c2c(c1)S(=O)(=O)N(COc1cc(=O)n3cccc(OCCN4CCCCC4)c3n1)C2=O
inactive: [7] | [8]
active: [1] 20.9 µM | [2] 21.7 µM | [3] 19.6 µM | [4] 20.5 µM | [5] 12.5 µM | [6] 19.1 µM | [9] 19.7 µM

CCCC(CCC)C(=O)O
inactive: all assays above

CCCCCCCCCCCCCCO
inactive: all assays above

OC[C@H]1O[C@@](CO)(O[C@H]2O[C@H](CO)[C@@H](O)[C@H](O)[C@H]2O)[C@@H](O)[C@@H]1O
inactive: all assays above

OCc1ccccc1
inactive: all assays above

CCc1cccc(CC)c1N
inactive: all assays above

O=C(O)[C@H](O)[C@@H](O)C(=O)O
not listed: [1] | [3]
inactive: all other assays above
